Source: PMC7862700, “An all-to-all approach to the identification of sequence-specific readers for epigenetic DNA modifications on cytosine”

Columns and labels:
Assay in all cases: DAPPL (digital affinity profiling via proximity ligation, sequencing); 10 mM Tris-HCl pH 7.5, 50 mM NaCl, 1 mM DTT, 4% glycerol, room temperature, 30 min; GST-TFs on glutathione beads, 16-mer random dsDNA library, 0.1% formaldehyde crosslink after washing; high values mean tight binding
Conditions in all cases: protein: recombinant; tags: N-terminal GST; dsDNA, one strand shown
ELK1 = biological target: T1, ELK1 (Homo sapiens, UniProt P19419 1-428)
T1 sequence: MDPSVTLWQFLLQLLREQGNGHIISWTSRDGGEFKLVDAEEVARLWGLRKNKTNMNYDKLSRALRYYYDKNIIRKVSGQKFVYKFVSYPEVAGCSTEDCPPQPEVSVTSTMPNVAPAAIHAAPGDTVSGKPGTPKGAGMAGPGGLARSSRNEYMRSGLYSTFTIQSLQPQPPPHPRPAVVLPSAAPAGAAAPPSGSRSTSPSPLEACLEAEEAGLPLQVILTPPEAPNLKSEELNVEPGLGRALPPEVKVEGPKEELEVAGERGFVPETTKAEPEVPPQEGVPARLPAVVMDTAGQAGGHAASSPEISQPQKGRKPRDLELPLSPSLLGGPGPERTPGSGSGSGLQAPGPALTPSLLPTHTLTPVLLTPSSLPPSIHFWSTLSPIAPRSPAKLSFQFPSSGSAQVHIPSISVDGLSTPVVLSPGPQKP
Summary of the method: (§1)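 GST fusions of human transcription factors were expressed in yeast and captured with glutathione beads. Once given DNA barcodes and pooled alongside a tag-only sample, they were incubated for 30 min at room temperature with 200 nmole of a random double-stranded 16-mer DNA library in Tris/NaCl/DTT/glycerol buffer, then washed, crosslinked (0.1% formaldehyde), proximity-ligated, PCR-amplified and sequenced on an Illumina NextSeq500. The binding signal of each hexamer is its read frequency for a factor divided by its frequency for the tag-only sample.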

ELF1 = ELF1 (Homo sapiens, UniProt P32519 1-619)
Sequence of ELF1 (P32519 whole entry): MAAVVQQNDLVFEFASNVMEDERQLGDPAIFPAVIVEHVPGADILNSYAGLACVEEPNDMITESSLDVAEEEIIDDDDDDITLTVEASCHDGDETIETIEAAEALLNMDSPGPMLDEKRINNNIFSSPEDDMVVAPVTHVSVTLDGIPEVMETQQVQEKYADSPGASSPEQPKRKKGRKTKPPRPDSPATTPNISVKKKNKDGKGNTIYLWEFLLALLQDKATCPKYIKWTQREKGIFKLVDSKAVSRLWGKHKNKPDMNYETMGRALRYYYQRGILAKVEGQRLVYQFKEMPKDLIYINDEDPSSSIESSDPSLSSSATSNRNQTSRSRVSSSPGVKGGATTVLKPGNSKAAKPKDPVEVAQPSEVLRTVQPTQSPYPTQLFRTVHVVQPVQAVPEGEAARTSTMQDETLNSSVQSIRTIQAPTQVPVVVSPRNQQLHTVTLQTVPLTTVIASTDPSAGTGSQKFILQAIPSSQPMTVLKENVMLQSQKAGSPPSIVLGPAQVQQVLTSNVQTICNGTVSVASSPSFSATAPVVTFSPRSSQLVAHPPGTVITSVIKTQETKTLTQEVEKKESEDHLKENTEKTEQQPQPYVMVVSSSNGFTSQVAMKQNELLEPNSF
Summary of the method: as §1

SPIB = SPIB (Homo sapiens, UniProt Q01892 1-262)
Sequence of SPIB (Q01892 whole entry): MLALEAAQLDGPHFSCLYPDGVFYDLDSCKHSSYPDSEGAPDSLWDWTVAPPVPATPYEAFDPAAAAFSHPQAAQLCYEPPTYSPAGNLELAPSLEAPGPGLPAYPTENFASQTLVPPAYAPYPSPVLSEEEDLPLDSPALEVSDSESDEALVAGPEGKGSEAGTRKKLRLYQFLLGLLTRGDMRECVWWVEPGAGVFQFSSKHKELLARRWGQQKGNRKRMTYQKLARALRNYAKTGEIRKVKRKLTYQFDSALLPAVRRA
Summary of the method: as §1

ETV5 = ETV5 (Homo sapiens, UniProt P41161 1-510)
Sequence of ETV5 (P41161 whole entry): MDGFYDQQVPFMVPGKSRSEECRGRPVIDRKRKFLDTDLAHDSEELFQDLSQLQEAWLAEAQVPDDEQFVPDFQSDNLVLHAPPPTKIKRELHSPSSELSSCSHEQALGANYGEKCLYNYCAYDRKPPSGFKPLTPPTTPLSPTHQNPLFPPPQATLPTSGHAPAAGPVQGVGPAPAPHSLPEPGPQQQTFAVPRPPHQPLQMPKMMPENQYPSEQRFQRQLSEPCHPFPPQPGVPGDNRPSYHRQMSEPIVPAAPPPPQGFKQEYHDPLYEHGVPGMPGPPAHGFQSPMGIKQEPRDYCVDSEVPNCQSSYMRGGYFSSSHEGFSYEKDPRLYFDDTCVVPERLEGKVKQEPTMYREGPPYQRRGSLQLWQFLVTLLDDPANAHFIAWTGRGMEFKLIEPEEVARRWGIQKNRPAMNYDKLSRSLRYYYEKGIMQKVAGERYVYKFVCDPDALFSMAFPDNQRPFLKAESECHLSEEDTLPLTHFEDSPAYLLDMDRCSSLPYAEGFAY
Summary of the method: as §1

ELK4 = biological target: T2, ELK4 (Homo sapiens, UniProt P28324-2 1-405)
T2 sequence: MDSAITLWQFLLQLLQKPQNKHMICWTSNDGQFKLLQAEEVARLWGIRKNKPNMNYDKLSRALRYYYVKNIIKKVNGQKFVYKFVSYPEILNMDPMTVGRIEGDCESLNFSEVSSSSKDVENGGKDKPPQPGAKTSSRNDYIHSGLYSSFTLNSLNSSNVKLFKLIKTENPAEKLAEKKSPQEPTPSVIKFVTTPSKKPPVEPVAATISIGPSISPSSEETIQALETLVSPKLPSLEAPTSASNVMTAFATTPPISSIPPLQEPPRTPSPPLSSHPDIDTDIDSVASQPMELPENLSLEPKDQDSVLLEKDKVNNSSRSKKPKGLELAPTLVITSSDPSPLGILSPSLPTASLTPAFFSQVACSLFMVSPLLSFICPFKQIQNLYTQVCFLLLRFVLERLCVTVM
Summary of the method: as §1

ETV1 = ETV1 (Homo sapiens, UniProt P50549 1-477)
Sequence of ETV1 (P50549 whole entry): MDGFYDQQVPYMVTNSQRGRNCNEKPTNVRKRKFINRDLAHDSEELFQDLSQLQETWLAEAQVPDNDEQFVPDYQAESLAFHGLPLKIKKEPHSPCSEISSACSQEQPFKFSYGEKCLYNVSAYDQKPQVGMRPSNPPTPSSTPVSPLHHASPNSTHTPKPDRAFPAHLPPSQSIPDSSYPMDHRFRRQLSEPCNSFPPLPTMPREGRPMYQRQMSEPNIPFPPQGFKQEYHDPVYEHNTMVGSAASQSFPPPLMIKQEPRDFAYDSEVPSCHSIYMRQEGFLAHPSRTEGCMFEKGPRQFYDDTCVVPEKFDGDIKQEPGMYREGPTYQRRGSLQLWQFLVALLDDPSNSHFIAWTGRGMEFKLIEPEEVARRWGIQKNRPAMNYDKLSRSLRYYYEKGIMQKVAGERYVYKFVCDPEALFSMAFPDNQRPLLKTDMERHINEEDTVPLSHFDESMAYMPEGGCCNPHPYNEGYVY
Summary of the method: as §1

ERF = biological target: T3, ERF (Homo sapiens, UniProt P50548 1-548)
T3 sequence: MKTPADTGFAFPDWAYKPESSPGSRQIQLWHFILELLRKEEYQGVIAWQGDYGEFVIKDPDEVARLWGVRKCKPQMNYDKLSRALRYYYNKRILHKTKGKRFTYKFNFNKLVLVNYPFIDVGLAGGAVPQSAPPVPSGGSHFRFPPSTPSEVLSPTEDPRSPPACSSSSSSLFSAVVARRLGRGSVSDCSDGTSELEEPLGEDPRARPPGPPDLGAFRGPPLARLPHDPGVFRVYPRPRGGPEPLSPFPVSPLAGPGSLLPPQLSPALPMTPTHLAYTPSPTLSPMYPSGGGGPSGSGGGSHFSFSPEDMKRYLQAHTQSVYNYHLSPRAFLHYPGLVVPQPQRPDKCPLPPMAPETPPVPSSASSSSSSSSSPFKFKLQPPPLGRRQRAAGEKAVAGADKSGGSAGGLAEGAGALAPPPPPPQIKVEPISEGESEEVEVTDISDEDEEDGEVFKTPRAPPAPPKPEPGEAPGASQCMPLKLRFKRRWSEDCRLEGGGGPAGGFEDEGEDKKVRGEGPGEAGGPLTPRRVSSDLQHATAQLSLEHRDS
Summary of the method: as §1

SPDEF = biological target: T4, SPDEF (Homo sapiens, UniProt O95238 1-335)
T4 sequence: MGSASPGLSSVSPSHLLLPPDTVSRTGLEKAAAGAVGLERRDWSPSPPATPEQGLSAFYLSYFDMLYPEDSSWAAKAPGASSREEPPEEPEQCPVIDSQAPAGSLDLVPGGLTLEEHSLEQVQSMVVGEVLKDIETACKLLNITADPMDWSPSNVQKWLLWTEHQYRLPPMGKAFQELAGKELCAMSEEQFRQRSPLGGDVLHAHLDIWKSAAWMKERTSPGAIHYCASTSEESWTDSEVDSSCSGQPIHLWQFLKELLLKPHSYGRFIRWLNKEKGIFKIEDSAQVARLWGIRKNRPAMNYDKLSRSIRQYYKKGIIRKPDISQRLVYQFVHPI
Summary of the method: as §1

ERG = biological target: T5, ERG (Homo sapiens, UniProt P11308 1-479)
T5 sequence: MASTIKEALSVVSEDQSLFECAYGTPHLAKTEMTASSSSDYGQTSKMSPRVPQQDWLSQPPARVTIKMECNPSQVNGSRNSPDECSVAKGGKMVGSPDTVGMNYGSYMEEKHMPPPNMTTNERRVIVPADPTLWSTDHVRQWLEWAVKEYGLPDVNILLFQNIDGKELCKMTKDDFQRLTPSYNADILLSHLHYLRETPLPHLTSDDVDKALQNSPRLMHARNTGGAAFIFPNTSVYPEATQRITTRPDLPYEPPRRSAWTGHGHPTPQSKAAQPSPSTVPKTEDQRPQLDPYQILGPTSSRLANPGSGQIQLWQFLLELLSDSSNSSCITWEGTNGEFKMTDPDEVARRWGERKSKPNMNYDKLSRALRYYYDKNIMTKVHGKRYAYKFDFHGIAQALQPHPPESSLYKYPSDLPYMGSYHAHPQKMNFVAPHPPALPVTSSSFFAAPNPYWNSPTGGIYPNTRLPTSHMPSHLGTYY
Summary of the method: as §1

EHF = biological target: T6, EHF (Homo sapiens, UniProt Q9NZC4 1-300)
T6 sequence: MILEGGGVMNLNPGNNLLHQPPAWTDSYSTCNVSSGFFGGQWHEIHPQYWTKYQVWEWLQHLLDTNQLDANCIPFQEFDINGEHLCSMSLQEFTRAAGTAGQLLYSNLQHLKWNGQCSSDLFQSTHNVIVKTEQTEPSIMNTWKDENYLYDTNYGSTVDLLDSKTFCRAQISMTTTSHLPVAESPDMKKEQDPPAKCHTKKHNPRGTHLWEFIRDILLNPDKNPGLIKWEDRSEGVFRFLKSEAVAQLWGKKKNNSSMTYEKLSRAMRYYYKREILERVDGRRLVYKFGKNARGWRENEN
Summary of the method: as §1

ELK3 = biological target: T7, ELK3 (Homo sapiens, UniProt P41970 1-407)
T7 sequence: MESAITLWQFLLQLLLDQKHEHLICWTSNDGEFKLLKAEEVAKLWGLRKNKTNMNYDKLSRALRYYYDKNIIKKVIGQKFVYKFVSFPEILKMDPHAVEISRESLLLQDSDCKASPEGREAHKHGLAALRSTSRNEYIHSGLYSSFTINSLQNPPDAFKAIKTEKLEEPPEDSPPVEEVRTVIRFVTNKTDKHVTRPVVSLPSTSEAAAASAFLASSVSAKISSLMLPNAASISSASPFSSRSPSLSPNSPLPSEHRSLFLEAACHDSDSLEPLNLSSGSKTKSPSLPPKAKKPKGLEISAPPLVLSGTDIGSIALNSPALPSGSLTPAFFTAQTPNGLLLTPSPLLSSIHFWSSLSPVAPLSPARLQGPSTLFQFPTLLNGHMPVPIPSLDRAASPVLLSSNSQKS
Summary of the method: as §1

SPIC = biological target: T8, SPIC (Homo sapiens, UniProt Q8N5J4 1-248)
T8 sequence: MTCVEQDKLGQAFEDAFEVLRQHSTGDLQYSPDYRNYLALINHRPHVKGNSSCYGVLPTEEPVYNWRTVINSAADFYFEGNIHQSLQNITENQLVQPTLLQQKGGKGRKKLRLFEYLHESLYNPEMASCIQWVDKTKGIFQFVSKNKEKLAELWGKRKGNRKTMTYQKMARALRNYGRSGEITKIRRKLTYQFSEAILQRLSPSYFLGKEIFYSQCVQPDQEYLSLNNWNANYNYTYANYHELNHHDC
Summary of the method: as §1

ELF3 = biological target: T9, ELF3 (Homo sapiens, UniProt P78545 1-371)
T9 sequence: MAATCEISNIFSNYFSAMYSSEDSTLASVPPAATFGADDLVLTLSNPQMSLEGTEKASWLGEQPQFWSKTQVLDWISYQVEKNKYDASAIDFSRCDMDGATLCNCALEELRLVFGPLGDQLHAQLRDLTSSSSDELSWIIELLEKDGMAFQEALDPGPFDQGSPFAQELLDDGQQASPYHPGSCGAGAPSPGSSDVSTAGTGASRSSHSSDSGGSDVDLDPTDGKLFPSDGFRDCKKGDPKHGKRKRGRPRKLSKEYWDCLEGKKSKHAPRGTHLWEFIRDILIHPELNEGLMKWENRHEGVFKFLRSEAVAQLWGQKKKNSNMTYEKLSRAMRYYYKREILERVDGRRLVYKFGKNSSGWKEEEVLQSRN
Summary of the method: as §1

ETV3L = biological target: T10, ETV3L (Homo sapiens, UniProt Q6ZN32 1-361)
T10 sequence: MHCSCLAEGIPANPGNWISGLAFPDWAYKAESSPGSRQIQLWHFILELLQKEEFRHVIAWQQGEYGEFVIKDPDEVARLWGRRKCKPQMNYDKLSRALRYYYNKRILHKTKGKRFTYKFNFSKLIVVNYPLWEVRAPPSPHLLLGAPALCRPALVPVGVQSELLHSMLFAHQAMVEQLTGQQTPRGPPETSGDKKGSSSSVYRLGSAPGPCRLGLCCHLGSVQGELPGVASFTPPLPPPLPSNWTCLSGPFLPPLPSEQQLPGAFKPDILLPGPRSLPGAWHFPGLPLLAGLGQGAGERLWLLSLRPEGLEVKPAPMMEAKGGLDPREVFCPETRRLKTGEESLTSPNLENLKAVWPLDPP
Summary of the method: as §1

ETS2 = biological target: T11, ETS2 (Homo sapiens, UniProt P15036 1-469)
T11 sequence: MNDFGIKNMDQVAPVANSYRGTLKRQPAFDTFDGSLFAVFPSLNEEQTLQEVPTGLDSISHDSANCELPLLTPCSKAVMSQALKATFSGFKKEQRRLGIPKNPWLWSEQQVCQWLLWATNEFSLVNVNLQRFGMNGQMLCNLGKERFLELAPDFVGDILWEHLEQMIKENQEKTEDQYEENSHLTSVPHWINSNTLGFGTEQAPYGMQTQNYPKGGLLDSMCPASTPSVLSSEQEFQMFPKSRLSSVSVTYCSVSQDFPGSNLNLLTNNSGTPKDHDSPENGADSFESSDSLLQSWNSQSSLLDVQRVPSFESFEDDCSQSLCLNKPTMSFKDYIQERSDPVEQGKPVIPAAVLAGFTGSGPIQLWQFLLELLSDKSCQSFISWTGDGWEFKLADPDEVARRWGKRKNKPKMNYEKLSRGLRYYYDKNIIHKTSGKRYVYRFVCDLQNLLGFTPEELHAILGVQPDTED
Summary of the method: as §1

ETV7 = biological target: T12, ETV7 (Homo sapiens, UniProt Q9Y603 1-341)
T12 sequence: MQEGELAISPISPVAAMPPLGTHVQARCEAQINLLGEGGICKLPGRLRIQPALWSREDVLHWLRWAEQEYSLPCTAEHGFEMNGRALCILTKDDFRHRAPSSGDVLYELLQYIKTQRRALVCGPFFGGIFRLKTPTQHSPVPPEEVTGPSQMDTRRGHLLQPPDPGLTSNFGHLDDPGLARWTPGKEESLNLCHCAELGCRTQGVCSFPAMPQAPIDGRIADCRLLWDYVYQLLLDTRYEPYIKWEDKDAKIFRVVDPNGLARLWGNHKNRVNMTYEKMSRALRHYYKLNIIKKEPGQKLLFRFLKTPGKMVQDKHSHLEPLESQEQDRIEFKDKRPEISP
Summary of the method: as §1

ETV3 = biological target: T13, ETV3 (Homo sapiens, UniProt P41162-2 1-143)
T13 sequence: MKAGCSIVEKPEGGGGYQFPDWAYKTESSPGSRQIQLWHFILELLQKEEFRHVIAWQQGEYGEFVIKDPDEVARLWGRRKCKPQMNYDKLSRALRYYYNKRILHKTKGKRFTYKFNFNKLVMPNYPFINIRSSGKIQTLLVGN
Summary of the method: as §1

ETV6 = ETV6 (Homo sapiens, UniProt P41212 1-452)
Sequence of ETV6 (P41212 whole entry): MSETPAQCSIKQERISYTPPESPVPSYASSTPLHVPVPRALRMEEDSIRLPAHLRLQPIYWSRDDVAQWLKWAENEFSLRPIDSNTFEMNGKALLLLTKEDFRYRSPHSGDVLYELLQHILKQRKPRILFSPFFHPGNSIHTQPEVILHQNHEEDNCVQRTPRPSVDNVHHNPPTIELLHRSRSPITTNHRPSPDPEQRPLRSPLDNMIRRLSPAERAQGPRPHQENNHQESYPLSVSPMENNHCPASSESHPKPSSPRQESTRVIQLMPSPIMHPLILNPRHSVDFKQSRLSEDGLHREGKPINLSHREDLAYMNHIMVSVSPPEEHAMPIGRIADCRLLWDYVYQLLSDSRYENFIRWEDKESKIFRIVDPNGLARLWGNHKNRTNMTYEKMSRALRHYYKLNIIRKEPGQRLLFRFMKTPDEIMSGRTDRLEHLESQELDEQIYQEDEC
Summary of the method: as §1

Row | Sequence | binding signal (ELK1) | binding signal (ELF1) | binding signal (SPIB) | binding signal (ETV5) | binding signal (ELK4) | binding signal (ETV1) | binding signal (ERF) | binding signal (SPDEF) | binding signal (ERG) | binding signal (EHF) | binding signal (ELK3) | binding signal (SPIC) | binding signal (ELF3) | binding signal (ETV3L) | binding signal (ETS2) | binding signal (ETV7) | binding signal (ETV3) | binding signal (ETV6)
1 | GTACCA | 1.04 fold enrichment (6-mer frequency, TF over GST control) | 1.01 fold enrichment (6-mer frequency, TF over GST control) | 1.02 fold enrichment (6-mer frequency, TF over GST control) | 1.07 fold enrichment (6-mer frequency, TF over GST control) | 1.09 fold enrichment (6-mer frequency, TF over GST control) | 1 fold enrichment (6-mer frequency, TF over GST control) | 1.04 fold enrichment (6-mer frequency, TF over GST control) | 1 fold enrichment (6-mer frequency, TF over GST control) |  |  |  |  |  |  |  |  |  | 
2 | AGTCCT | 1.06 fold enrichment (6-mer frequency, TF over GST control) |  | 1.13 fold enrichment (6-mer frequency, TF over GST control) | 1.05 fold enrichment (6-mer frequency, TF over GST control) | 1 fold enrichment (6-mer frequency, TF over GST control) | 1 fold enrichment (6-mer frequency, TF over GST control) |  | 1.02 fold enrichment (6-mer frequency, TF over GST control) | 1.07 fold enrichment (6-mer frequency, TF over GST control) | 1.03 fold enrichment (6-mer frequency, TF over GST control) | 1.01 fold enrichment (6-mer frequency, TF over GST control) | 1.13 fold enrichment (6-mer frequency, TF over GST control) | 1.03 fold enrichment (6-mer frequency, TF over GST control) | 1.02 fold enrichment (6-mer frequency, TF over GST control) | 1.06 fold enrichment (6-mer frequency, TF over GST control) | 1.14 fold enrichment (6-mer frequency, TF over GST control) | 1.01 fold enrichment (6-mer frequency, TF over GST control) | 1.03 fold enrichment (6-mer frequency, TF over GST control)
